# Screening data deposited in PubChem BioAssay by The Scripps Research Institute Molecular Screening Center.
# The list is not random: actives were taken first. Their share in the collection is about 3.5%.
# TEAD-YAP block: TEAD-YAP interaction inhibition; hit rate 1.4% among 640,000; inhibition, % at 9.12 µM; HEK-TIYL cells, TEAD-Gal4/YAP UAS-luciferase luminescence; in the data active = inhibition above about 32%;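 note: 0% = median of test compound wells and 100% = reference inhibitor wells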
# MITF inh: blocks human microphthalmia-associated transcription factor; O75030; AlphaScreen MITF homodimerization, bead proximity signal; inhibition, % at 2.6 µM; hit rate 0.91% among 650,000; in the data active = inhibition above about 50%;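 note: 0% = vehicle wells with protein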
# Target sequence (O75030 whole entry, looked up): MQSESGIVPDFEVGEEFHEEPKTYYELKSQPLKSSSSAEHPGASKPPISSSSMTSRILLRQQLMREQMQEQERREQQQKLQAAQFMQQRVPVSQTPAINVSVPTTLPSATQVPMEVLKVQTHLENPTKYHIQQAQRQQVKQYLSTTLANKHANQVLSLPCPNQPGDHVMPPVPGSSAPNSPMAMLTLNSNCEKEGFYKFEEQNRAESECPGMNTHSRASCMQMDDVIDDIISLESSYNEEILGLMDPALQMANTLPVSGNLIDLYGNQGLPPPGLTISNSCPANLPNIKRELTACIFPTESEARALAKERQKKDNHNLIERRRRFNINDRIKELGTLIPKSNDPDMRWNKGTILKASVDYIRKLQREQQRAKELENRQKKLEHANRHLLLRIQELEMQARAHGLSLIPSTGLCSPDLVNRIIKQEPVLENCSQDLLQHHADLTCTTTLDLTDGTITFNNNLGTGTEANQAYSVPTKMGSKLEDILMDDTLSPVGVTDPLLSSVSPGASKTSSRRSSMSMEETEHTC
# GPR151 ag: human GPR151 activation; Q8TDV0; PathHunter beta-arrestin GPR151 cells, luminescence; activation, % at 11.2 µM; hit rate 1% among 650,000; in the data active = activation above about 4.9%;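 note: 0% = median of compound wells and 100% = cells with positive control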
# FBW7 act: human FBW7 E3 ligase activation, primary screen. AlphaScreen FBW7–phospho-cyclin E peptide binding, activator screen. Q969H0. normalized activity (activation), % at 26.1 µM. hit rate 0.13% among 650,000; in the data active = normalized activity above about 1.9%;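 note: purified mutant Fbw7 with reduced substrate affinity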
# MITF confirm: human MITF inhibition, confirmation | shares compounds with MITF inh | AlphaScreen MITF homodimerization, biotin/His-MITF beads | inhibition, % at 2.6 µM | hit rate 16% among 4,700;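 active = inhibition above a cutoff derived from the DMSO control wells, cut at about 28% in these data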;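 note: 0% = MITF dimer wells with DMSO only; inhibitors lower the bead chemiluminescence by keeping MITF from dimerizing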
# AS interf DR: counter-screen: compounds optically interfering with AlphaScreen | shares compounds with MITF inh | AlphaScreen optical interference counterscreen, cell-free | IC50, µM | hit rate 6% among 480 | AID 1259373; call rule not given here
# AS interf ctr: counter-screen: compounds optically interfering with AlphaScreen. shares compounds with MITF inh. LysRS AlphaScreen counterscreen, signal interference, triplicate. inhibition, % at 2.6 µM. hit rate 7.6% among 4,700. AID 1259376;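 active = inhibition above a cutoff derived from the DMSO control wells, cut at about 30% in these data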
# * marks the source's active call; other numbers are inactive results; · = no result given.
SMILES,TEAD-YAP block,MITF inh,GPR151 ag,FBW7 act,MITF confirm,AS interf ctr,others
C/C(=N/NC(=O)c1ccccn1)c1cccc([N+](=O)[O-])c1,-21,18,-3,0,·,·,
C=CCNC(=S)NNS(=O)(=O)c1ccc(F)cc1,0,-16,1,0,·,·,
COc1cccc(COCC(O)CN2CC3(C)CC2CC(C)(C)C3)c1 (configuration not stated),2,68*,-1,0,11,10,
CC1CN(S(=O)(=O)c2cccc(F)c2)CC(C)O1 (configuration not stated),4,0,1,0,·,·,
Cc1nc2c(c(C)nn2C(C)(C)C)c(C)c1CCC(=O)NCc1ccccn1,3,10,0,0,·,·,
CC(C)Oc1ccccc1OCCN(C)C,5,75*,0,0,7,15,
c1ccc(CN2CCC(Nc3cc(NCc4cccnc4)ncn3)CC2)cc1,0,-10,2,0,·,·,
CC(=O)Nc1ccc(Nc2ncnc3c2nc(N2CCC(N4CCOCC4)CC2)n3C(C)C)cc1,-7,-2,-2,0,·,·,
O=C1NC(=O)C(=Cc2ccc(OS(=O)(=O)c3ccc(Cl)cc3)cc2)C(=O)N1,-5,13,-1,0,·,·,
COc1cc(CN2CCN(Cc3ccco3)CC2)cc(OC)c1OC,4,71*,-1,0,-16,1,
Cc1cccc(C)c1OCCOCCN1CCN(C)CC1,-1,64*,2,0,21,16,
C=C(C)CNc1nc2nonc2nc1NCCOC,-3,-7,0,0,·,·,
Cc1ccccc1OCCOCCN1CCN(C)CC1,-3,73*,-1,0,15,18,
CN(C)S(=O)(=O)Nc1ccc(N2CCC(NCCc3cccs3)CC2)cc1,6,63*,0,0,11,14,
CCN1CCN(CCCOc2ccccc2-c2ccccc2)CC1,11,60*,1,0,7,10,
CC(NC(=O)c1cnccn1)c1nc(-c2ccncc2)n[nH]1 (configuration not stated),6,2,-1,0,·,·,
Cc1nn(C(=O)c2ccc3c(c2)OCO3)c(N)c1-c1ccccc1,-32,52*,-2,0,2,6,
c1coc(C(CNc2ncnc3sc4c(c23)CCC4)N2CCCC2)c1 (configuration not stated),-1,-3,1,0,·,·,
COc1ccc(CN2CCN(Cc3cccc4ccccc34)CC2)cc1Br,-8,72*,-1,0,0,-2,
NCCCNc1c2c(nc3cc(-c4cccc(F)c4)nn13)CCC2,-6,-5,0,0,·,·,
CCN(CC)C(=O)C1CCCN(c2nc(NCCCN3CCCC3=O)c3ncn(CCN4CCCC4=O)c3n2)C1 (configuration not stated),-1,3,-2,0,·,·,
CCc1ccc(NC(=O)Cn2nnc(C(=O)OC)c2C(=O)OC)cc1,-1,52*,3,0,-6,-3,
Cc1cccc(NC2=C(C(=O)c3ccc(Cl)cc3)C(c3ccc(F)cc3)N(CCCCCC(=O)O)C2=O)c1 (configuration not stated),-17,79*,1,0,-3,-1,
Cn1c(SCCC(=O)O)nnc1-c1cccc([N+](=O)[O-])c1,7,8,1,0,·,·,
OC(CNC1CCCC1)COCc1ccccc1Cl (configuration not stated),5,26,0,0,·,·,
SMILES,TEAD-YAP block,MITF inh,GPR151 ag,FBW7 act,MITF confirm,AS interf ctr,others
Cc1ccccc1CN1CCN(S(=O)(=O)c2ccc(Br)cc2)CC1,-9,-1,0,0,·,·,
CCc1nnc(NC(=O)c2cc3c(=O)n(CC)c4ccccc4c3s2)s1,-15,12,0,0,·,·,
Cc1cc(=O)n(C)c(=O)n1CCCCCCN1CCOCC1,2,55*,0,0,1,4,
O=C(c1cccc(F)c1)N1CCN(Cc2ccc(F)cc2)CC1,-2,66*,0,0,-5,2,
O=C(CNC1CCCCC1)Nc1ccccc1N1CCOCC1,-7,55*,0,0,7,14,
CCOC(=O)c1ccc(N2C(=O)CC(N3CCN(C)CC3)C2=O)cc1 (configuration not stated),-11,4,0,0,·,·,
CCOc1cc(CN2CCN(Cc3ccccc3Cl)CC2)ccc1OC,-7,67*,0,0,8,12,
CCCCNCCOCCOc1cc(C)ccc1Cl,0,54*,-1,0,11,8,
CCOc1ccccc1CN1CCN(S(=O)(=O)CC)CC1,7,29,1,0,·,·,
c1cc(-n2cnc(N3CCOCC3)n2)ccc1Nc1ncc2ccc(N3CCOCC3)cc2n1,1,-1,2,0,·,·,
Cc1nc(C)c(C(=O)c2coc3ccc(O)cc23)o1,-28,11,0,0,·,·,
O=C(Nc1nnc(SCc2cccc(C(F)(F)F)c2)s1)C1CC1,1,9,2,0,·,·,
O=C1C2C3CCC(C3)C2C(=O)N1C1CCCCC1 (configuration not stated),6,-5,-1,0,·,·,
Oc1ccc(CNc2ccccc2Cl)c2cccnc12,16,68*,0,-2,51*,92*,
COc1ccc2cc(CN(Cc3ccco3)C(=O)c3ccco3)c(=O)[nH]c2c1,2,2,-1,0,·,·,
CC1CCCCC1N1CCN(Cc2ccco2)CC1 (configuration not stated),5,69*,-1,0,-3,5,
O=C(Nc1ncc(Cc2ccc(Cl)cc2)s1)C1COc2ccccc2O1 (configuration not stated),0,-3,1,0,·,·,
CSc1cccc(NC(=O)c2ccc(I)cc2)c1,-31,-1,-1,0,·,·,
COc1ccc(CCNC(=O)c2cccc([N+](=O)[O-])c2)cc1,-4,17,0,0,·,·,
Cc1ccc(COc2ccc(/C=N/N=C3\NC(=O)C(CC(=O)O)S3)cc2)cc1 (configuration not stated),-15,53*,0,0,35*,12,AS interf DR=>6.5
CCOc1cc(CN2CCN(Cc3cccc(OC)c3)CC2)ccc1OC,0,24,0,0,·,·,
C/C=C/c1ccc(OCCOCCN2CCCC(C)C2)c(OC)c1 (configuration not stated),5,53*,-1,0,4,-1,
Cc1ccc2c(c1)NC(=O)C(N1CCOCC1)(C(F)(F)F)O2 (configuration not stated),1,59*,0,0,7,14,
O=C(N1CCCCCC1)C1(S(=O)(=O)c2ccc(Cl)cc2)CC1,11,62*,1,0,3,-1,
